Assay results published in PubChem BioAssay (Tox21).
Inconclusive results are not listed. Entries that show only a call come without a potency. Calls of active or inactive are those of the source. Calls follow the shape of the dose curve; as a rule, active = well fitted cell-killing curve with a large enough effect in the repeat runs; inconclusive = weak or mixed curves, or effect the other way; inactive = flat fitted curve, though single readings scatter.

assay: qHTS assay to identify small molecule antagonists of the estrogen receptor alpha (ER-alpha) signaling pathway using the BG1 cell line in the presence of 0.1 nM 17-beta-estradiol - cell viability counter screen (AID 1259241); settings: VM7Luc4E2 (BG1) viability, CellTiter-Fluor protease, 22 h, 0.1 nM estradiol agonist added; series mostly up to 92.4 µM; also: nearly all actives have a fitted effect of over 40% in size
From the text: National Center for Advancing Translational Sciences [NCATS]
NIH Chemical Genomics Center [NCGC]
U.S. Environmental Protection Agency [EPA]
National Institutes of Environmental Health Sciences [NIEHS]
National Toxicology Program [NTP]
U.S. Food and Drug Administration [FDA]
Estrogen receptor (ER), a member of the nuclear hormone receptor plays an important role in development, metabolic homeostasis and reproduction. Two subtypes of ER, ER-alpha and ER-beta, have similar expression patterns with some uniqueness in both types. Endocrine disrupting chemicals (EDCs) and their interactions with steroid hormone receptors like ER causes disruption of normal endocrine function. Therefore, it is important to understand the effect of environmental chemicals in ER signaling pathway. For identifying ER antagonists, VM7Luc4E2 cell line was used to screen against Tox21 compound libraries.
VM7Luc4E2 cell line (provided by Denison MS, University of California) endogenously express full-length ER-alpha and is stably transfected with a plasmid containing four estrogen responsive elements (ERE) upstream of a luciferase reporter gene. The current screening for identification of ER-alpha inhibitors against Tox21 compound libraries used lower concentration (0.1 nM) of 17beta-Estradiol as a stimulator. The cytotoxicity of the Tox21 compound libraries against VM7Luc4E2 cell line was tested by measuring live-cell protease activity using CellTiter-Fluor assay in the same wells.
Tox21 Assay Protocol Summary:
VM7Luc4E2 cells were cultured in phenol red free assay medium containing 10% charcoal stripped FBS for 5 days prior to the assay. The cells were dispensed at 4,000 cells/well in 4 uL of assay medium into white wall/solid-bottom 1536-well plates (Corning Life Sciences, Corning, NY) using a Multidrop Combi (ThermoFisher Scientific, Waltham, MA) dispenser. After the assay plates were incubated at 37C and 5% CO2 for 24 hr, 23 nL of compounds dissolved in DMSO, positive controls or DMSO only was transferred to the assay plates by a Pintool station (Kalypsys, San Diego, CA). The transfer of compounds was followed by the addition of 1 uL of 0.1 nM (final concentration) agonist (17beta-Estradiol)/assay medium using a Flying Reagent Dispenser (FRD, Aurora Discovery, San Diego, CA). The plates were incubated at 37C and 5% CO2 for 22 hr. For cytotoxicity assay, 1 uL of CellTiter-Fluor reagent (Promega Corporation, Madison, WI) was added to each well using the FRD and after 30 min incubation at 37C and 5% CO2, The fluorescence intensity was measured using ViewLux plate reader (PerkinElmer, Shelton, CT).

Row | SMILES | Potency
1 | Cc1ccccc1C(=O)N1CC/C(=N\OS(=O)(=O)O)c2ccc(Cl)cc21 | inactive
2 | CCCCC(CC)COC(=O)c1ccccc1 (stereo not given) | inactive
3 | CN(C1CCCCC1)S(=O)(=O)c1ccccc1N | inactive
4 | COC(/C=C(\C)CCC=C(C)C)OC | inactive
5 | CC(C)=CC(C)(C)C | inactive
6 | CC(C)c1ccccc1O | inactive
7 | CC(C)COC(=O)CC(C(=O)OCC(C)C)S(=O)(=O)O (stereo not given) | inactive
8 | C[C@H](CCC(=O)O)[C@H]1CC[C@H]2[C@@H]3[C@H](O)C[C@@H]4C[C@H](O)CC[C@]4(C)[C@H]3C[C@H](O)[C@]12C | inactive
9 | CCCCCCCCCOCC1CO1 (stereo not given) | inactive
10 | NC(Cc1c[nH]c2ccccc12)C(=O)O (stereo not given) | inactive
11 | NS(=O)(=O)c1ccccc1OC(F)(F)F | inactive
12 | Cn1c(=O)c2c(ncn2CC2OCCO2)n(C)c1=O | inactive
13 | C=CCOCC(CO)(COCC=C)COCC=C | inactive
14 | C[C@H](CCC(=O)NCC(=O)O)[C@H]1CC[C@H]2[C@@H]3[C@H](O)C[C@@H]4C[C@H](O)CC[C@]4(C)[C@H]3C[C@H](O)[C@]12C | inactive
15 | Nc1ccnc(=O)[nH]1 | inactive
16 | CCC(O)C(C)(C)C (stereo not given) | inactive
17 | CC(C)(C)c1ccc(C=O)cc1 | inactive
18 | CCCCCCCCOC(C)=O | inactive
19 | O=C(O)c1ccc(OCCN2CCCCC2)cc1 | inactive
20 | FC(F)(F)c1ccc(Cl)cc1Cl | inactive

Row | SMILES | Potency
21 | O=C1OC(=O)c2ccccc21 | inactive
22 | COc1cc2c(Nc3ccc(Br)cc3F)ncnc2cc1OCC1CCN(C)CC1 | inactive
23 | CC(=O)c1ccc2c(c1)CCCC2 | inactive
24 | COc1ccc(/C=N/NC(=O)c2ccncc2)cc1OC | inactive
25 | Nc1ccc(C(=O)OCC(O)CO)cc1 (stereo not given) | inactive
26 | C=CCOC(=O)c1ccc(C(=O)OCC=C)c(C(=O)OCC=C)c1 | inactive
27 | Oc1ccccc1Cc1ccccc1O | inactive
28 | OC[C@@H](O)[C@H](O)[C@@H](O)[C@@H](O)CO | inactive
29 | CCCCCCCC[Si](OCC)(OCC)OCC | inactive
30 | CCNC(=O)NCCCOc1cccc(CN2CCCCC2)c1 | inactive
31 | C=C(C)[C@@H]1CC[C@@H](C)C[C@@H]1O | inactive
32 | COc1cc2c3cc1Oc1cc(ccc1O)C[C@@H]1c4c(cc(OC)c(O)c4Oc4ccc(cc4)C[C@@H]3N(C)CC2)CC[N+]1(C)C | inactive
33 | COc1ccc(OC)c(NC(=O)CC(C)=O)c1 | inactive
34 | CO[Si](CCCS)(OC)OC | inactive
35 | CC(=O)OC[C@H]1O[C@@H](OC(C)=O)[C@H](OC(C)=O)[C@@H]1OC(C)=O | inactive
36 | CCOC(=O)CCc1ccccc1 | inactive
37 | C=C[Si](C)(C)O[Si](C)(C)C=C | inactive
38 | O=C(O)C(=O)Nc1cccc(-c2nn[nH]n2)c1 | inactive
39 | CCCCC(C)C(=O)O (stereo not given) | inactive
40 | O=C(/C=C/c1ccccc1)NCCO | inactive
